Whole data set: some 18,000 sequences, median “TetR repression strength (sort-seq, GFP reporter)” near 0.23, cut for the highest 2% near 0.68. The list comes from a sample in which the highest values are over-represented; it also holds similar and randomly drawn sequences.
Each sequence was assayed against TetR (class B, Tn10) (UniProt P04483) (assay: TetR repression strength (sort-seq, GFP reporter) (relative to tetO2 = 1); higher = stronger repression). Settings: E. coli.
Method in brief: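 Three independent transformations of E. coli SIG10-MAX were made with a low-copy plasmid library randomizing eight operator positions between a constitutive promoter and sfGFP, with constitutive TetR. Following 5 h at 37 °C in LB plus 50 µg/mL chloramphenicol, 10^6 cells went through FACS into 13 fluorescence bins, and each bin was sequenced by Illumina. Repression strength was defined as the top bin index plus one minus the read-weighted mean bin, divided by the unaltered operator's value. Averages included only members reaching ≥30 reads in all replicates with a CV ≤0.5.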

Sequence of TetR (class B, Tn10) (P04483 whole entry): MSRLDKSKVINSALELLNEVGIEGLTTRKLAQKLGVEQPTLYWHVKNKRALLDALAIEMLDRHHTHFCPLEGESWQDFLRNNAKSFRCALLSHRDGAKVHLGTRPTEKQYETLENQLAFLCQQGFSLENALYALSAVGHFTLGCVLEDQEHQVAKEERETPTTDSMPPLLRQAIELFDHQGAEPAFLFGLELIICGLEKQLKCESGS

Row | Sequence | TetR repression strength
1 | TCCCACATAGTCTTTGAGA | 0.244
2 | TCCCGGAAAGTAGGCGAGA | 0.0444
3 | TCCCTTGAAGTTACCGAGA | 0.844
4 | TCCCTGGAAGTGGGGGAGA | 0.208
5 | TCCCGGATAGTATCAGAGA | 0.893
6 | TCCCCGGAAGTTGCGGAGA | 0.0399
7 | TCCCATCTAGTATCTGAGA | 0.199
8 | TCCCCGATAGTCGACGAGA | 0.0424
9 | TCCCAGCAAGTATGGGAGA | 0.71
10 | TCCCGGTGAGTGACCGAGA | 0.207
11 | TCCCGACCAGTGCGGGAGA | 0.222
12 | TCCCGGACAGTGTAGGAGA | 0.295
13 | TCCCAAAGAGTGGAGGAGA | 0.388
14 | TCCCTTGTAGTCGGGGAGA | 0.938
15 | TCCCCCACAGTGTAAGAGA | 0.183
16 | TCCCAGCAAGTGTGTGAGA | 0.1
17 | TCCCTAGTAGTAGCTGAGA | 0.307
18 | TCCCAAGGAGTAGGAGAGA | 0.119
19 | TCCCTGTGAGTCTCAGAGA | 0.365
20 | TCCCCACGAGTAGTCGAGA | 0
21 | TCCCTTAAAGTGATCGAGA | 0.207
22 | TCCCTTTTAGTGTATGAGA | 0.271
23 | TCCCAGACAGTCATTGAGA | 0.375
24 | TCCCTTCAAGTGCCGGAGA | 1.13
25 | TCCCCGCAAGTTGATGAGA | 0.85
26 | TCCCAGCGAGTGAGCGAGA | 0.153

Row | Sequence | TetR repression strength
27 | TCCCACGCAGTAGGGGAGA | 0.689
28 | TCCCTTGCAGTCAATGAGA | 0.251
29 | TCCCTCCTAGTCTCCGAGA | 0.394
30 | TCCCTATCAGTGAGGGAGA | 0.5
31 | TCCCATGCAGTGCACGAGA | 0.17
32 | TCCCTGTGAGTCGCAGAGA | 0.172
33 | TCCCCACCAGTCAATGAGA | 0.315
34 | TCCCCTCTAGTGTTTGAGA | 0.945
35 | TCCCGAACAGTGTAGGAGA | 0.0968
36 | TCCCGCTAAGTTTCTGAGA | 0.393
37 | TCCCTCCAAGTGGGAGAGA | 0.14
38 | TCCCGTCTAGTTTGCGAGA | 0.277
39 | TCCCTTTGAGTTTTTGAGA | 0.506
40 | TCCCTACCAGTGATAGAGA | 0.94
41 | TCCCAAGTAGTTGGTGAGA | 0.774
42 | TCCCAACTAGTAAATGAGA | 0.567
43 | TCCCGTTTAGTCGCGGAGA | 0.215
44 | TCCCGAGGAGTACGAGAGA | 0.222
45 | TCCCAGGGAGTCAGTGAGA | 0.319
46 | TCCCAATCAGTAACTGAGA | 0.278
47 | TCCCCGTGAGTTGGAGAGA | 0.319
48 | TCCCTCCCAGTGATAGAGA | 0.561
49 | TCCCGAGCAGTGCAGGAGA | 0.226
50 | TCCCAGGTAGTGGCGGAGA | 0.176
51 | TCCCGAGGAGTGGCTGAGA | 0.0686
52 | TCCCGGGCAGTCTGAGAGA | 0.179

Row | Sequence | TetR repression strength
53 | TCCCCTCTAGTACGTGAGA | 0.207
54 | TCCCCGAGAGTTGGGGAGA | 0.104
55 | TCCCCTTCAGTTACTGAGA | 0.28
56 | TCCCGTACAGTGGGGGAGA | 0.145
57 | TCCCGAAGAGTAAGTGAGA | 0.207
58 | TCCCCGTTAGTTTTAGAGA | 0.25
59 | TCCCGGGTAGTCGAGGAGA | 0.313
60 | TCCCGTGAAGTGGGCGAGA | 0.0935
61 | TCCCGCCGAGTCGAGGAGA | 0.36
62 | TCCCGGAGAGTGCTGGAGA | 1.07
63 | TCCCTATGAGTGTCAGAGA | 0.238
64 | TCCCCAAAAGTCATGGAGA | 0
65 | TCCCCCATAGTCGACGAGA | 0.825
66 | TCCCCAGGAGTGGCTGAGA | 0.0764
67 | TCCCTAAGAGTGCTGGAGA | 0.768
68 | TCCCTCAGAGTGATAGAGA | 0.342
69 | TCCCATGGAGTCGGTGAGA | 0.0966
70 | TCCCGGAAAGTGACCGAGA | 0.203
71 | TCCCTGAGAGTTGGTGAGA | 0.164
72 | TCCCTATCAGTTGTTGAGA | 0.441
73 | TCCCTGAGAGTGATCGAGA | 0.0416
74 | TCCCGGATAGTCTTTGAGA | 0.125
75 | TCCCATGTAGTGTGGGAGA | 0.203
76 | TCCCCATGAGTTAGCGAGA | 0.188
77 | TCCCTTGGAGTCGTTGAGA | 0.304
78 | TCCCGGTCAGTGCAGGAGA | 0.531

Row | Sequence | TetR repression strength
79 | TCCCTAAAAGTGGGAGAGA | 0.203
80 | TCCCCTAAAGTGAAGGAGA | 0.721
81 | TCCCCTTGAGTATGTGAGA | 0.409
82 | TCCCGAGGAGTGCCAGAGA | 0.547
83 | TCCCTATCAGTGATCGAGA | 0.868
84 | TCCCGTAGAGTGTACGAGA | 0.175
85 | TCCCGCCAAGTCCCGGAGA | 1.1
86 | TCCCGTCGAGTTAGTGAGA | 0.366
87 | TCCCTAGCAGTGAGAGAGA | 0.376
88 | TCCCTGTCAGTGTCGGAGA | 0.388
89 | TCCCTATGAGTGGTGGAGA | 0.119
90 | TCCCGAGCAGTATCGGAGA | 0.138
91 | TCCCTTCCAGTTACCGAGA | 0.351
92 | TCCCCCCGAGTCGACGAGA | 0.239
93 | TCCCGATGAGTTAATGAGA | 0.196
94 | TCCCGACGAGTAGTGGAGA | 0.171
95 | TCCCAACTAGTCGTCGAGA | 0.214
96 | TCCCTAGCAGTGATAGAGA | 0.858
97 | TCCCAGCTAGTGAACGAGA | 0.379
98 | TCCCATCCAGTGATAGAGA | 0.626
99 | TCCCAGTTAGTTGAGGAGA | 0.231
100 | TCCCACGGAGTGGTGGAGA | 0.11
101 | TCCCTGTAAGTTATAGAGA | 0.375
102 | TCCCATTGAGTCCTAGAGA | 0.304
103 | TCCCGTGCAGTGGGAGAGA | 0.177
104 | TCCCTATCAGTCGCGGAGA | 0.456

Row | Sequence | TetR repression strength
105 | TCCCGGCTAGTAGCAGAGA | 0.0201
106 | TCCCTTTGAGTAAGGGAGA | 0.152
107 | TCCCTAAGAGTCCTCGAGA | 0.353
108 | TCCCCTGGAGTCGTGGAGA | 0.258
109 | TCCCGTTCAGTACGCGAGA | 0.912
110 | TCCCTATAAGTTACTGAGA | 0.711
111 | TCCCGTTAAGTCGCGGAGA | 0.391
112 | TCCCTATAAGTGATAGAGA | 0.994
113 | TCCCAGTGAGTCGCAGAGA | 0.0941
114 | TCCCTGGGAGTTATAGAGA | 0.354
115 | TCCCTATCAGTGACCGAGA | 0.944
116 | TCCCGGGGAGTGGCTGAGA | 0.301
117 | TCCCGATAAGTAGCGGAGA | 0.234
118 | TCCCGTTAAGTCTTGGAGA | 0.302
119 | TCCCGACTAGTGATAGAGA | 0.632
120 | TCCCTCTCAGTTCGTGAGA | 0.181
121 | TCCCTTCTAGTTCTGGAGA | 0.402
122 | TCCCGTCGAGTGTCAGAGA | 0.263
123 | TCCCGTAGAGTATACGAGA | 0.126
124 | TCCCCAATAGTAGATGAGA | 0.672
125 | TCCCGGACAGTTGGTGAGA | 0.421
126 | TCCCTATCAGTCCTCGAGA | 0.747
127 | TCCCGGGGAGTGACTGAGA | 0.143
128 | TCCCTTCTAGTCCGTGAGA | 0.468
129 | TCCCAAATAGTGGGAGAGA | 0.214
130 | TCCCGTTCAGTGATAGAGA | 0.819
